Compound activity as filed in PubChem BioAssay.
STK33 inh: inhibitors of human STK33 kinase; Q9BYT3; inhibition, % at 12.5 µM; ADP-Glo luminescence, MBP substrate; 27,000 tested, 0.44% active; AID 2322; in the data active means inhibition above about 20%; inconclusive means no clear call, values can overlap the other calls
Target sequence (Q9BYT3 whole entry, looked up): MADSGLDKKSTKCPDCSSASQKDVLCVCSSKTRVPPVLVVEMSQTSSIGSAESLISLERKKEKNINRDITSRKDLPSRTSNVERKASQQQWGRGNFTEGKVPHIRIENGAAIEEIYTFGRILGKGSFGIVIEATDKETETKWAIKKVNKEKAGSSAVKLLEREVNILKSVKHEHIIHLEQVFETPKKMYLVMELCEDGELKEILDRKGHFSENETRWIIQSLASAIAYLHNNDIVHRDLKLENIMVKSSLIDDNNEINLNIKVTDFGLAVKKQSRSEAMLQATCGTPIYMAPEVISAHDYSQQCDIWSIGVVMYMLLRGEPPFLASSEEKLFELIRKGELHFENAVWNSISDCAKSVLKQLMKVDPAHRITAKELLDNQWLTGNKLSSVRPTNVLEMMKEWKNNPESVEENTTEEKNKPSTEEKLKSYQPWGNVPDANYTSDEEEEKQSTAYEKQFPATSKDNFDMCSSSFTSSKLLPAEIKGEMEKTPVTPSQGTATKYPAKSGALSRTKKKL
MITF inhib: MITF inhibition; TRPM1 promoter luciferase, luminescence, 24 h; inhibition, % (no concentration beside the values); 37,000 tested, 0.28% active; in the data active means inhibition above about 85%; inconclusive means no clear call, values can overlap the other calls; inactive means below about 68%;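 further: human melanocyte line stably carrying TRPM1 promoter luciferase reporter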
NOMO-1 viab: STK33 inhibitor candidate reducing NOMO-1 cell viability. 37,000 tested, 7.5% active. NOMO-1 AML viability, CellTiter-Glo luminescence, 72 h. inhibition, % (test concentration not listed); in the data active means inhibition above about 80%; inconclusive means no clear call, values can overlap the other calls
p53 PUMA act: mutant p53 pathway reactivation. SW480 PUMA-promoter luciferase. activation, % at 9.98 µM. 28,000 tested, 1.5% active; in the data active means activation above about 52%; inconclusive means no clear call, values can overlap the other calls
Large screens that a line does not name were inactive. Only a selection was taken, and hits are over-represented in it overall.

C=CCNc1oc(CC(C)C)nc1C#N	none (no result: STK33 inh, MITF inhib, NOMO-1 viab)
COc1ccc(NC(=O)c2ccco2)c(NC(=O)CSc2ccc(Cl)cc2)c1	none
C[C@H]1CN([C@@H](C)CO)C(=O)Cc2cc(NC(=O)Nc3ccc(C(F)(F)F)cc3)ccc2O[C@@H]1CN(C)Cc1ccc(-c2ccccc2)cc1	NOMO-1 viab 127.0 (no result: p53 PUMA act)
CC(=O)c1ccc(NC(=O)CSc2nc(C)c(C)c(=O)[nH]2)cc1	none
COc1ccc(NC(=O)Nc2cccc3c2O[C@H](CN(C)Cc2ccc(Cl)c(Cl)c2)[C@@H](C)CN([C@@H](C)CO)C3=O)cc1	NOMO-1 viab 91.3 (no result: STK33 inh, p53 PUMA act)
CN(/N=C/c1ccccc1)C1=NS(=O)(=O)c2ccccc21	none (no result: STK33 inh, p53 PUMA act)
COc1cccc(OCC(=O)Nc2cccc(-c3nnc(-c4ccccc4)o3)c2)c1	p53 PUMA act 101
C[C@H](CO)N1C[C@H](C)[C@@H](CN(C)Cc2ccc3c(c2)OCO3)Oc2ccc(NC(=O)Nc3ccc(C(F)(F)F)cc3)cc2C1=O	none (no result: STK33 inh, p53 PUMA act)
C[C@@H]1CN([C@H](C)CO)C(=O)Cc2cc(NS(=O)(=O)c3ccccc3)ccc2O[C@@H]1CN(C)Cc1ccc(-c2ccccc2)cc1	NOMO-1 viab 104.3 (no result: p53 PUMA act)
COc1cc(O)c(C(=O)/C=C/c2ccccc2)c(OC)c1	NOMO-1 viab 93 (no result: p53 PUMA act)
Cc1ccc(OCC(=O)NC(=S)Nc2cc(-c3nc4ncccc4o3)ccc2Cl)cc1	none
COc1ccc(S(=O)(=O)Nc2ccc3c(c2)CC(=O)N([C@@H](C)CO)C[C@H](C)[C@@H](CN(C)Cc2ccc(Cl)c(Cl)c2)O3)cc1	NOMO-1 viab 88 (no result: STK33 inh, p53 PUMA act)
CC1(C)CC(=O)c2c(O)cc(OCC(=O)c3ccccc3)cc2O1	p53 PUMA act 62.3
C=CCN1C(=O)/C(=C2\SC(=Nc3ccccc3)N(c3ccccc3)C2=O)c2ccccc21	none (no result: STK33 inh, p53 PUMA act)
CC(C)CC(NC(=O)N1CCCCCC1)C(=O)NC(Cc1cn(C)c2ccccc12)C(=O)NC(Cc1ccccn1)C(=O)O (configuration not stated)	none (no result: STK33 inh, MITF inhib, NOMO-1 viab)
CC(C)(CO)NCC(O)COc1ccccc1Cl (configuration not stated)	none
C[C@@H]1CN([C@H](C)CO)C(=O)Cc2cc(NC(=O)Nc3ccc(C(F)(F)F)cc3)ccc2O[C@@H]1CN(C)C(=O)Nc1ccc2c(c1)OCO2	NOMO-1 viab 113 (no result: p53 PUMA act)
COC(=O)COc1cccc(NC(=O)c2ccc(Cl)cc2)c1	NOMO-1 viab 113.6
O=C(NCc1ccccn1)Nc1ccccc1Cl	p53 PUMA act 142.8
COc1ccccc1NC(=O)c1cc2ccccc2c(C=Nc2ccc(NC(C)=O)cc2)c1O	none (no result: STK33 inh, MITF inhib, NOMO-1 viab)
O=C1CN(/N=C/c2ccc([N+](=O)[O-])o2)C(=O)N1	none
C[C@@H]1CN([C@H](C)CO)C(=O)Cc2cc(NC(=O)Nc3ccc(F)cc3)ccc2O[C@@H]1CN(C)Cc1ccc(Oc2ccccc2)cc1	NOMO-1 viab 114 (no result: p53 PUMA act)
C[C@@H]1CN([C@H](C)CO)C(=O)Cc2cc(NC(=O)Nc3cccc4ccccc34)ccc2O[C@@H]1CN(C)Cc1ccc(Cl)c(Cl)c1	NOMO-1 viab 115 (no result: p53 PUMA act)
C[C@H](CO)N1C[C@H](C)[C@H](CN(C)Cc2ccc(-c3ccccc3)cc2)Oc2ccc(NC(=O)Nc3cccc4ccccc34)cc2C1=O	NOMO-1 viab 119.7 (no result: STK33 inh, p53 PUMA act)
C=C1C(=O)O[C@H]2C[C@H](C)[C@@H]3CC(=O)C(C)=C3C[C@H]12	NOMO-1 viab 116.8 (no result: p53 PUMA act)
COC(=O)c1ccccc1NC(=O)CSc1n[nH]c(-c2ccccc2Cl)n1	none
COc1ccc(OC)c2c(=O)cc(C(=O)O)oc12	none (no result: STK33 inh, p53 PUMA act)
Cc1cc(=S)nc(-c2ccccn2)[nH]1	NOMO-1 viab 112.4 (no result: STK33 inh, p53 PUMA act)
Cc1ccc(S(=O)(=O)Nc2cccc3c2O[C@@H](CN(C)Cc2ccc(C(=O)Nc4ccccc4N)cc2)[C@@H](C)CN([C@H](C)CO)C3=O)cc1	NOMO-1 viab 137 (no result: STK33 inh, p53 PUMA act)
COc1ccc(CC(=O)n2nc(-c3ccc(Cl)cc3)nc2NCc2ccco2)cc1OC	p53 PUMA act 110 (no result: STK33 inh, MITF inhib, NOMO-1 viab)
C[C@@H]1CN([C@@H](C)CO)C(=O)Cc2cc(NC(=O)Nc3ccc(C(F)(F)F)cc3)ccc2O[C@@H]1CN(C)C(=O)Nc1ccc2c(c1)OCO2	NOMO-1 viab 125 (no result: STK33 inh, p53 PUMA act)
Cc1c(NC(=O)CCCC(=O)O)cccc1C(=O)O	none
COc1ccc(NC(=O)Nc2ccc3c(c2)C(=O)N([C@H](C)CO)C[C@@H](C)[C@H](CN(C)Cc2ccc(-c4ccccc4)cc2)O3)cc1	NOMO-1 viab 119 (no result: STK33 inh, p53 PUMA act)
CCCCC/C=C\C/C=C\C(O)CCCCCCC(=O)O (configuration not stated)	none
CCN(CC)CCNc1ncnc2c1sc1nc(N3CCCC3)c3c(c12)CC(C)(C)OC3	NOMO-1 viab 113.3
COc1ccc(NC(=O)N(C)C[C@@H]2Oc3c(NC(=O)Nc4ccc(C(F)(F)F)cc4)cccc3C(=O)N([C@@H](C)CO)C[C@H]2C)cc1	NOMO-1 viab 93 (no result: STK33 inh, p53 PUMA act)
Cc1n[nH]c(C)c1C(=O)CC1(O)C(=O)N(Cc2ccccc2)c2ccccc21 (configuration not stated)	none
Cc1ccc(F)cc1NC(=O)CCCSc1nc(-c2ccco2)cc(C(F)(F)F)n1	none
Cc1cccc(OCC(=O)Nc2cccc(-c3nnc(-c4ccccc4)o3)c2)c1	p53 PUMA act 91
Cc1ccc(-n2c(C)nnc2SCC(=O)Nc2c(C)cccc2C)cc1C	none
COc1ccc(CN(C)C[C@@H]2Oc3ccc(NS(=O)(=O)c4ccc(OC)cc4)cc3C(=O)N([C@@H](C)CO)C[C@@H]2C)cc1	none (no result: STK33 inh)
COC(=O)COc1cccc(NC(=O)c2ccc(C)cc2)c1	NOMO-1 viab 115.8
CC(C)CC1NC(=O)C(CC(C)C)N(O[C@@H]2O[C@H](COC(=O)CCC(=O)O)[C@@H](O)[C@H](O)[C@H]2O)C1=O (some centres not stated)	NOMO-1 viab 118.5 (no result: p53 PUMA act)
C[C@@H]1CN([C@@H](C)CO)C(=O)c2cc(NC(=O)Nc3ccccc3)ccc2O[C@@H]1CN(C)Cc1ccc(-c2ccccc2)cc1	NOMO-1 viab 114 (no result: p53 PUMA act)
Cc1sc(NC(=O)c2cnccn2)c(C(N)=O)c1-c1ccccc1	p53 PUMA act 98.8
O=C(CC1NC2CCCCC2NC1=O)Nc1ccc(Cl)c(Cl)c1 (configuration not stated)	none
Cc1ccc(C)c(OC(=O)CS(=O)c2ccccc2[N+](=O)[O-])c1 (configuration not stated)	NOMO-1 viab 120
COc1cc2ncnc(Nc3ccc(Cl)cc3F)c2cc1OC	STK33 inh 26, NOMO-1 viab inconclusive (no result: p53 PUMA act)
Cc1ccc(C(C)C)c(OCC(=O)Nc2sc3c(c2C(N)=O)CCC(C)C3)c1 (configuration not stated)	none
Cc1cc(I)ccc1NC(=O)CN(c1cccc(C(F)(F)F)c1)S(C)(=O)=O	none
O=C(Nc1ccccc1)C1CCCCC1	none (no result: STK33 inh, p53 PUMA act)
C[C@@H]1CN([C@H](C)CO)C(=O)c2cccc(NC(=O)Nc3ccc(C(F)(F)F)cc3)c2O[C@H]1CN(C)Cc1ccc(-c2ccccc2)cc1	NOMO-1 viab 110 (no result: p53 PUMA act)
Cn1nnnc1SCC(=O)Nc1ccc(F)c(F)c1	none
CC(=O)NC(=O)C1C=C2c3ccccc3C=CC2OC1=Nc1ccc(C)cc1 (configuration not stated)	none (no result: STK33 inh, MITF inhib, NOMO-1 viab)
OC(CSc1nc2ccccc2s1)Cn1c2ccccc2c2ccccc21 (configuration not stated)	none
O=C(O)c1cc(O)c2c(c1)C(=O)c1cc(O)cc(O)c1C2=O	none (no result: p53 PUMA act)
O=C1c2ccc(O)cc2C(=O)c2ccc(O)cc21	STK33 inh 34
